Compounds with a hit are over-represented: about 19% of the library has one in this group of screens.
IL1B secr inh = blocks inflammasome-driven IL-1 beta release; 4.7% of 360,000 active; AID 743279; activity change, % at 57.5 µM; THP-1 LPS/ATP IL-1B secretion, AlphaLISA, 16 h; hits give low values; in the data active means activity change below about -50%; inconclusive means mostly about -30% to -49%; further: on the % scale 0 is the no-effect control and ±100 the full control effect
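THP-1 cells pretreated 1 hr with compounds (up to 57.5 uM final), then stimulated with LPS (250 ng/mL final) plus ATP (1.25 mM final); secreted IL-1B measured by AlphaLISA after 16 hr, decreased signal indicating inhibition.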
DT40 TDP1 no CPT = qHTS for Inhibitors of human tyrosyl-DNA phosphodiesterase 1 (TDP1): qHTS in cells in absence of CPT; Potency, µM (top dose mostly 46.2 µM), for the others: top-dose activity change, negative = growth inhibition, hits mostly inhibitors; DT40 Tdp1-/- hTDP1 cells, no CPT, ATP luminescence, 48 h; AID 686978, 2013; 15% of 420,000 active; further: potency means the concentration at half of the fitted maximal effect; on the % scale 0 is the no-effect control and ±100 the full control effect; nearly all actives have a fitted effect of over 55% in size
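Chicken DT40 Tdp1-/- cells stably complemented with human TDP1 were seeded at 400 cells/well with DMSO in place of 20 nM camptothecin. After compound pinning, cells grew at least 48 hr at 37 °C; viability read by CellTiter-Glo luminescence.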
S-ASM inh = inhibitors of human secretory acid sphingomyelinase; P17405; placental ASM, HMU-PC fluorogenic substrate, 60 min; Potency, µM (series often up to 57.5 µM), without a hit: top-dose activity change, negative = inhibition, actives largely listed as inhibitors; 0.006% of 340,000 active; further: potency means the concentration at half of the fitted maximal effect
Target sequence (P17405 47-631 limits assumed): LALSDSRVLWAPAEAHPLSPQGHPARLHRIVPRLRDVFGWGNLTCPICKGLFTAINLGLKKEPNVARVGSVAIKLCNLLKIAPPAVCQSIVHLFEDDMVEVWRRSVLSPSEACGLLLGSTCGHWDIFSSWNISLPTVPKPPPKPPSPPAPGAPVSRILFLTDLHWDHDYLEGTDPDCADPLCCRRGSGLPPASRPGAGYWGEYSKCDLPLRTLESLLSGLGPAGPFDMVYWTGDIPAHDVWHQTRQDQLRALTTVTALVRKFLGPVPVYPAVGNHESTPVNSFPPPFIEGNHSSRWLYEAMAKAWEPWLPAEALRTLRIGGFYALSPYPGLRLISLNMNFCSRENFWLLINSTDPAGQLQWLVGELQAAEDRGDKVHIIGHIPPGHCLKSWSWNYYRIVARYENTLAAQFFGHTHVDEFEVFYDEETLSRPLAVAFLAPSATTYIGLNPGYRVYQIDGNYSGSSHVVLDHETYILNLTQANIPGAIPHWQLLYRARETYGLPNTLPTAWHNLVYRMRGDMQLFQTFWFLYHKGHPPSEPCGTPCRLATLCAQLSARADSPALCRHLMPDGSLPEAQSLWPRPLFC
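qHTS format. ASM enzyme prepared from human placenta hydrolyses the fluorogenic substrate HMU-PC0 (9 uM final) over 60 min at 37 °C after a 10 min compound preincubation.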
DT40 TDP1 CPT = DT40-hTDP1 cell growth loss with CPT; chicken DT40 Tdp1-/-;hTDP1 cells + 20 nM CPT, ATP luminescence, 48 h; AID 686979; 12% of 420,000 active; Potency, µM (top dose mostly 46.2 µM), for inactives: top-dose activity change, negative = growth inhibition, actives largely listed as inhibitors; further: potency means the concentration at half of the fitted maximal effect; on the % scale 0 is the no-effect control and ±100 the full control effect; nearly all actives have a fitted effect of over 55% in size
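Chicken DT40 Tdp1-/- cells complemented with human TDP1, 400 cells/well, exposed to compounds plus 20 nM camptothecin for at least 48 h at 37 C; viability read as ATP content by CellTiter-Glo luminescence.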
HepG2 tox = counter-screen for TGF-b inhibitors: cytotoxicity in HepG2 cells; HepG2 CAGA-GFP viability, ATP luminescence, 18 h; Potency, µM (top dose mostly 46.1 µM), without a hit: at the top dose activity change, negative = cytotoxicity, hits mostly cytotoxic; 0.76% of 410,000 active; AID 588856; further: potency means the concentration at half of the fitted maximal effect
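CellTiter-Glo luminescence gave cytotoxicity after 18 hours at 37 degrees C. The cells were HepG2 CAGA-GFP in 1% FBS DMEM, stimulated with 500 pg/mL TGF-beta after compound addition. %Activity was normalised to no-cell wells (complete cell-killing) and DMSO (no toxicity), and curves were fitted and classified.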
TGFb inhibitor = blocks TGF-b signaling. HepG2 CAGA-GFP TGF-b/SMAD3 reporter, GFP fluorescence, 18 h; TGF-beta stimulated, 500 pg/mL final. Potency, µM (series often up to 46.1 µM), inactives show at the top dose activity, negative = inhibition, hits mostly inhibitors. 1.2% of 410,000 active. AID 588855; further: potency means the concentration at half of the fitted maximal effect; on the % scale 0 is the no-effect control and ±100 the full control effect; nearly all actives have a fitted effect of over 65% in size
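Inhibition was scored as loss of TGF-beta-induced (500 pg/mL final, 18 hours, 37 degrees C) GFP in HEPG2 cells carrying a CAGA-GFP reporter, in DMEM with 1% FBS. Well GFP was summed per cell; Activity was normalised to unstimulated and stimulated DMSO wells, then concentration-response fitting.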
An asterisk follows results filed as active; i = inactive; ? = inconclusive; . = no result given. Unless noted, the call rests on the fitted dose curve; in most records, active means well fitted curve in the direction sought with a large enough effect; inconclusive means small, poorly fitted or top-dose-only effect, or another doubt; inactive means no such curve, though single readings can be large; an effect the other way counts as inactive or inconclusive.

SMILES	IL1B secr inh	DT40 TDP1 no CPT	S-ASM inh	DT40 TDP1 CPT	HepG2 tox	TGFb inhibitor
Cc1ccc(C(=O)Nc2cccc(-c3nc(CNC(=O)c4ccc5ccccc5n4)c(C)o3)c2)s1	.	16µM*	.	?	.	.
Cc1ccc(SCC(=O)Nc2cc(C)on2)cc1	26	-2%	0%	?	-18%	3%
COc1ccccc1NC(=O)Cn1nnc(-c2ccccc2NC(=O)c2cnccn2)n1	3	-15%	14%	?	1%	-2%
CC(C)(C)c1ccc(S(=O)(=O)N2CCc3nc4ccccc4c(C(=O)O)c3C2)cc1	3	-1%	7%	5%	15%	-4%
CC(=O)N1c2nc(C(C)C)nn2C2(CCCCC2)[C@@H]2CCCC[C@@H]21	.	1.8µM*	.	4.1µM*	1%	17%
CCc1ccc(NC(=O)C(C)OC(=O)Cc2cc(OC)c(OC)c(OC)c2)cc1 (stereo unspecified)	-6	?	0%	?	-4%	3%
CC1=C(C(=O)Nc2ccccc2)C(c2ccc(Br)cc2)n2nc(CCCO)nc2N1 (stereo unspecified)	.	3%	.	-4%	-2%	-2%
O=C(Cn1nc(-c2ccccc2Cl)ccc1=O)Nc1ccccc1-c1ccccc1	1	18µM*	-3%	?	11%	-28%
CC1=C(C(=O)N(C(C)C)C(C)C)CC(CC(=O)NCCc2ccccn2)C(=O)N1Cc1ccccc1 (stereo unspecified)	8	-28%	.	-10%	5%	21%
CCOC(=O)C1=C(CSc2nc3c(cc2C#N)CCC3)OC(N)=C(C#N)C1c1ccccc1 (stereo unspecified)	19	?	11%	29µM*	-1%	-17%
N#Cc1ccc(N2CCc3ccccc3C2)c([N+](=O)[O-])c1	-28	23µM*	-7%	-13%	-5%	4%
Cc1csc(N(C(=O)c2cccc(S(=O)(=O)N3CCCC3)c2)c2ccccc2)n1	8	18µM*	1%	21µM*	8%	-33%
O=C(/C=C/c1cccc([N+](=O)[O-])c1)Nc1ccc(Cl)cn1	-8	2.6µM*	-4%	?	4%	14%
O=C(Cc1ccccc1Nc1c(Cl)cccc1Cl)OCO/N=[N+](\[O-])N1CCCC1	.	.	.	.	-56%	?
CCCCCc1cc(=O)oc2c(C(CCN3CCN(c4ccccc4)CC3)c3ccc4c(c3)OCO4)c(OC)cc(OC)c12 (stereo unspecified)	18	16µM*	?	26µM*	-13%	-8%
Cc1cc(C(=O)Oc2cccnc2)ccc1[N+](=O)[O-]	19	-22%	1%	0%	19%	-3%
COc1ccc(CNC(=O)CN(Cc2ccc(F)cc2)C(=O)CCC(=O)Nc2nccs2)cc1	5	-23%	2%	?	14%	20%
O=C1NCCN(CC2CCN(CC3CCCC3)CC2)C1=O	23	-4%	-3%	-24%	-24%	-3%
COc1ccc(NC(=O)c2cccc(OS(=O)(=O)N(C)C)c2)cc1	-12	5.2µM*	3%	18µM*	-3%	-6%
Cc1nc2c(c(C)nn2C(C)(C)C)c(C)c1CCC(=O)Nc1ccc(Br)cc1Br	.	26µM*	.	?	2%	?
Cc1c(N)nc(C(CC(N)=O)NCC(N)C(N)=O)nc1C(=O)NC(C(=O)NC(C)C(O)C(C)C(=O)NC(C(=O)NCCc1nc(-c2nc(C(=O)NCCCN[C@@H](C)c3ccccc3)cs2)cs1)C(C)O)C(O[C@@H]1O[C@@H](CO)[C@@H](O)[C@H](O)[C@@H]1O[C@H]1O[C@H](CO)[C@@H](O)[C@H](OC(N)=O)[C@@H]1O)c1cnc[nH]1 (stereo partly specified)	.	1.7µM*	.	1.2µM*	.	.
NC(=O)NC(=O)CN1C(=O)NC2(CCOc3ccccc32)C1=O (stereo unspecified)	0	6%	-11%	10%	-2%	-5%
CCOC(=O)Cc1c(C)nc2c(-c3ccc(Cl)cc3)c(C)[nH]n2c1=O	42	23µM*	4%	23µM*	-9%	?
O=C(CN(Cc1ccc(Cl)cc1)C(=O)c1csnn1)NCc1ccc(F)cc1	16	?	5%	-16%	-3%	1%
Cc1ccccc1Nc1nn2c(=O)c3ccc(C(=O)N4CCCC(C)C4)cc3nc2s1 (stereo unspecified)	0	16µM*	.	15µM*	0%	-1%
SMILES	IL1B secr inh	DT40 TDP1 no CPT	S-ASM inh	DT40 TDP1 CPT	HepG2 tox	TGFb inhibitor
COc1ccc(CC(=O)NCc2ccccc2F)cc1S(=O)(=O)N1CCOCC1	-10	-4%	.	6%	4%	-1%
CCOc1ccc(N=Cc2ccc(N(C)C)cc2)c(O)c1	18	7.3µM*	.	15µM*	-77%	?
Cc1ccc(S(=O)(=O)N2CCCC2C(=O)Nc2ccc(Br)cc2)cc1 (stereo unspecified)	.	15µM*	.	?	-32%	.
COc1ccc(Cn2c(-c3ccc(OC)c(O)c3)nc3ccccc32)cc1O	-24	?	-1%	?	-4%	-8%
Cc1nn(Cc2c(F)c(F)c(F)c(F)c2F)c(C)c1NC(=O)c1ccc(COc2cc(Cl)ccc2Cl)cc1	20	?	-7%	?	-11%	6%
Cc1ccc(C)c(NC(=O)CN2C(=O)NC(C)(c3ccc4c(c3)OCCO4)C2=O)c1 (stereo unspecified)	2	-16%	2%	-29%	2%	-7%
CCOC(=O)c1cc2c(=O)n3ccccc3nc2n(C(C)C)c1=NC(=O)c1c(-c2c(F)cccc2Cl)noc1C	-3	8.2µM*	371%	8.2µM*	-11%	-13%
CC(=O)c1cccc(NC(=O)C(C)OC(=O)C2CCC2)c1 (stereo unspecified)	-28	14%	-3%	4%	0%	2%
c1ccc(Cn2ncc3c(N4CCN(c5ccccc5)CC4)ncnc32)cc1	?	16µM*	.	18µM*	-12%	-6%

High-throughput results (PubChem BioAssay)
